# From the supplement of paper PMC10105736
# Values without a mark were called inactive.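 How the source made its calls: active = MAPPIT score above the 99th percentile of random reference set scores in the same batch; inactive = at or below it.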
# What was measured:
# Test in all cases: MAPPIT interaction score (arbitrary units); higher = stronger binary interaction signal, active = hit call of the paper
# CG7137 = settings: pair source set: Lit-BM-16
# CG7407 = settings: MAPPIT configuration: N-C; pair source set: screen_3
# Dpm3 = settings: MAPPIT configuration: N-C; pair source set: screen_4
# CG7747 = settings: MAPPIT configuration: N-N; pair source set: Finley_Y2H
# CG6996 = settings: MAPPIT configuration: N-N; pair source set: Finley_Y2H
# Mcad = settings: MAPPIT configuration: N-N; pair source set: Lit-BS-16
# Treh = settings: MAPPIT configuration: N-N; pair source set: Finley_Y2H
# Unr = settings: pair source set: Lit-BM-16
# gcm = settings: MAPPIT configuration: N-N; pair source set: Finley_Y2H
# noi = settings: MAPPIT configuration: N-N; pair source set: Finley_Y2H
# prd = settings: MAPPIT configuration: N-N; pair source set: Finley_Y2H
# CG7548 = settings: MAPPIT configuration: N-N
# CG7044 = settings: MAPPIT configuration: N-N; pair source set: Lit-BS-16
# aspr = settings: MAPPIT configuration: N-N; pair source set: Lit-BS-16
# 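Further: HEK293T cells with Epo stimulation, STAT-responsive firefly luciferase reporter, fold induction versus unstimulated cells divided by the larger fold induction of two negative controls lacking either bait or prey.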
binder,measurement,setting,value
grau (protein) MDICRLCLRGVSGAQMCLQIFDVDSGESKVAEVLRQHFWFEVLPNDEISKVICNVCWTQVSEFHQFYVSIQEAQVIYATTSKFKQDPEMVNTSWPEEVLMPADVLAVDNDVGAQINVNPLDELDLSQPMSPEDSKVGIKTERQSPDMELLFEDANNEQDEDYEDDEDDDTDDLIVTRSGRKRKRDVAKPAKTKRGTVSVGRKGKEKMVVKRGPPKRIFKMERLPPFCKEDEELIKRYIVMGCELCIFLAEDFDGIREHFKDKHPDERPYIKCCGRKLNKRCLIQEHARRHENPEYIKCKDCGKVFANSSVLRAHWLVHHVPDEECDFQCEDCGKRFSRRNLLELHKGSHVPVNERKFICPQCPKHNAFATEYHMQVHISMQHRKAANICHVCGKKIKDKAVFEKHVRLHFEESGPRIKCPRPDCESWLKDEDNLKQHLRRHNDEGKLFICSECGKSCKNSRALIGHKRYSHSNVIYTCEQCGKTFKKDISLKEHMAQHTGEPLYKCPFCPRTFNSNANMHSHKKKMHPVEWDIWRKTKTGSSQKVLPSAQVAQMFRDDADVAAIANDYSG,MAPPIT interaction score,CG7137; MAPPIT configuration: N-C,3.33
same,MAPPIT interaction score,CG7137; MAPPIT configuration: N-N,0.66
Sras (protein) MKNLSETEAEVTMQENVVHESLPQIPVATSVSCCFVLAVLYVGSLYIWSTKHNRDHPTTVKRRFASVSMVMLAAPFFVYFFSSPELLSRVPFPKLLGLRLEGLWQAVVIPYSLTVLLFLGPIFVNMQNESVRSYFDLDYWRGSFGSIIWVRNHVIAPLSEEFVFRACMMPLILQSFSPLVAVFITPLFFGVAHLHHIAERLSLGVELSTALLIGLFQFIYTTLFGFYSAFLFARTGHVMAPILVHAFCNHMGLPDLQDLWQQDLWRRVVAIILYLAGFVGWMFLVPLATDPSIYDNTLYWNA,MAPPIT interaction score,CG7407,-0.229
same,MAPPIT interaction score,Dpm3,0.0475
Shrm (protein) MKMRNHKENGNGSEMGESTKSLAKMEPENNNKISVVSVSKLLLKDSNGANSRSSNSNASFSSASVAGSVQDDLPHHNSSSSQLGQQHGSSLDQCGLTQAGLEEYNNRSSSYYDQTAFHHQKQPSYAQSEGYHSYVSSSDSTSATPFLDKLRQESDLLSRQSHHWSENDLSSVCSNSVAPSPIPLLARQSHSHSHSHAHSHSNSHGHSHGHAHSASSSSSSNNNSNGSATNNNNNNSSESTSSTETLKWLGSMSDISEASHATGYSAISESVSSSQRIVHSSRVPTPKRHHSESVLYLHNNEEQGDSSPTASNSSQMMISEEANGEESPPSVQPLRIQHRHSPSYPPVHTSMVLHHFQQQQQQQQDYQHPSRHHTNQSTLSTQSSLLELASPTEKPRSLMGQSHSMGDLQQKNPHQNPMLGRSAGQQHKSSISVTISSSEAVVTIAPQPPAGKPSKLQLSLGKSEALSCSTPNMGEQSPTNSIDSYRSNHRLFPVSTYTEPVHSNTSQYVQHPKPQFSSGLHKSAKLPVITPAGATVQPTWHSVAERINDFERSQLGEPPKFAYLEPTKTHRLSNPALKALQKNAVQSYVERQQQQQKEEQQLLRPHSQSYQACHVERKSLPNNLSPIMVGLPTGSNSASTRDCSSPTPPPPPRRSGSLLPNLLRRSSSASDYAEFRELHQAQGQVKGPSIRNISNAEKISFNDCGMPPPPPPPRGRLAVPTRRTSSATEYAPMRDKLLLQQAAALAHQQHHPQQHRHAQPPHVPPERPPKHPNLRVPSPELPPPPQSELDISYTFDEPLPPPPPPEVLQPRPPPSPNRRNCFAGASTRRTTYEAPPPTAIVAAKVPPLVPKKPTSLQHKHLANGGGGSRKRPHHATPQPILENVASPVAPPPPLLPRARSTAHDNVIASNLESNQQKRSNSKASYLPRQSLEKLNNTDPDHGIYKLTLTSNEDLVAHTKPSYGVTGKLPNNLPDVLPLGVKLHQQPKLQPGSPNGDANVTLRYGSNNNLTGNSPTVAPPPYYGGGQRYSTPVLGQGYGKSSKPVTPQQYTRSQSYDVKHTSAVTMPTMSQSHVDLKQAAHDLETTLEEVLPTATPTPTPTPTPTPPRLSPASSHSDCSLSTSSLECTINPIATPIPKPEAHIFRAEVISTTLNTNPLTTPPKPAMNRQESLRENIEKITQLQSVLMSAHLCDASLLGGYTTPLITSPTASFANEPLMTPPLPPSPPPPLEPEEEEEQEENDVHDKQPEIEELQLMQRSELVLMVNPKPSTTDMACQTDELEDRDTDLEAAREEHQTRTTLQPRQRQPIELDYEQMSRELVKLLPPGDKIADILTPKICKPTSQYVSNLYNPDVPLRLAKRDVGTSTLMRMKSITSSAEIRVVSVELQLAEPSEEPTNLIKQKMDELIKHLNQKIVSLKREQQTISEECSANDRLGQDLFAKLAEKVRPSEASKFRTHVDAVGNITSLLLSLSERLAQTESSLETRQQERGALESKRDLLYEQMEEAQRLKSDIERRGVSIAGLLAKNLSADMCADYDYFINMKAKLIADARDLAVRIKGSEEQLSSLSDALVQSDC,MAPPIT interaction score,CG7747,-0.185
Sxl (protein) MYGNNNPGSNNNNGGYPPYGYNNKSSGGRGFGMSHSLPSGMSRYAFSPQDTEFSFPSSSSRRGYNDFPGCGGSGGNGGSANNLGGGNMCHLPPMASNNSLNNLCGLSLGSGGSDDLMNDPRASNTNLIVNYLPQDMTDRELYALFRAIGPINTCRIMRDYKTGYSFGYAFVDFTSEMDSQRAIKVLNGITVRNKRLKVSYARPGGESIKDTNLYVTNLPRTITDDQLDTIFGKYGSIVQKNILRDKLTGRPRGVAFVRYNKREEAQEAISALNNVIPEGGSQPLSVRLAEEHGKAKAAHFMSQMGVVPANVPPPPPQPPAHMAAAFNMMHRGRSIKSQQRFQNSHPYFDAKKFI,MAPPIT interaction score,CG6996,0.192
same,MAPPIT interaction score,Mcad,1.44
same,MAPPIT interaction score,Treh,-0.289
same,MAPPIT interaction score,Unr; MAPPIT configuration: N-C,3.02
same,MAPPIT interaction score,Unr; MAPPIT configuration: N-N,2.17
same,MAPPIT interaction score,gcm,-0.368
same,MAPPIT interaction score,noi,4.3 (active)
same,MAPPIT interaction score,prd,-0.691
sicily (protein) MRRLVRNWNCRLLFNAKSGQEIVSHAGIHQEAKTNAIPREKKVIEADKNGYGAKHCMSLVEKYDYENYLCTLLLPRELRRAAFALRAFNVEVSRSVSGHQIEPQIAKMRLKFWHDSIDKCFEPDSQRSYVEDQPVLRELKHTVGSRKLNKVYLRRLVTARERPPTHAFESIRELEEYTEQTFSSLLLLLLEVGGVRDLNADHAASHLGKAQGIATLLRSIPLAGRQQAPCIPLEVLVLHGVSQERIIRSKSDDKGVEDCIFDVASAANTHLKLARQLHDKVPPQVRKIFLSAVATDAYLERLRRANFLLTHKSCVGRDTLLPARLFWKSLLNRF,MAPPIT interaction score,CG7548; pair source set: Finley_Y2H,-0.0114
same,MAPPIT interaction score,CG7548; pair source set: Lit-BS-16,-0.0114
bora (protein) MYNDEVRTPQALKNRYITNVNGLKCRARRNSHSNSSNSSAASATPTNGGKENGKYSPQMSGNVCTPPPKRLHKVRNPFEGAMADRLHLPLIASPSLFRSRTPQLSSTQFEWNIDEVSQLKPADVEPHETQFHDSPDPEQESKAQLAISAFFKESLIVPSPVDCPLRKQRIILNCSEDNTPISNKSRRMRDCEVQTELTLPPILPKALEDALRPYFQPHLAGRLSGRSKSSGGPDIFNSSMRRKLFDLHNVIVLGEQDTAEPSRSMVGSSPQGKQTMFAGRLSDSASGESSFGCLSPIRNLCGLPPGTPDNGTCSGKRKLLMHELELPSPIAPSEHLSRRLVHSKVEISVTEQHDTLSERTALKFTPDRSSSPMGGGLEHSDCSINQRVRRLRVNSTRQVVIETGDQPLFEETEGEEEEAESEDDEEADAMQLSTVSFNCSSSNSDTPRGHKRHRSAQRKNLSQSFSANLEEEADQTQGGAGSIQPAEPPSVAMPQQGARIPLYRADSGFNETSSTTFAFSQDLPLDVSMACCSTPSTRS,MAPPIT interaction score,CG7747,1.91
sala (protein) MKLLIALFALVTAVNAQNGFGQVGQGGYGGQGGFGGFGGIGGQAGFGGQIGFTGQGGVGGQVGIGQGGVHPGQGGFAGQGSPNQYQPGYGSPVGSGHFHGTNPVESGHFHENPHEYPEHHGDHHREHHEHHGHHEHHGHHRH,MAPPIT interaction score,CG7044,0.14
same,MAPPIT interaction score,aspr,-0.194
